Measurements taken from the supplement of paper PMC6555819.

Tests used:
Test in all cases: PBM binding z-score (relative to random genomic background probes); higher = stronger binding; sequences stand for … in GC…GCGATTGACAGCGTAGAATGAAGG
[1] = tested on: RARb homodimer (NR concentration 270 nM)
Summary of the method: (§1)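 On custom Agilent 4×180K arrays, double-stranded probes with 34-nt variable regions carried direct-repeat seeds, single-nucleotide variants, half-site ablations or random human genomic background. Ligand-free nuclear receptor dimers were applied for 1 h, and binding was read with antibodies against each partner (one per run). Binding z-scores come from regression-normalized fluorescence, with the random background probes as reference.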

[2] = tested on: RARg:RXRa (NR concentration 270 nM, RXRa partner concentration 90 nM)
Summary of the method: as §1

[3] = tested on: RARg homodimer (NR concentration 270 nM)
Summary of the method: as §1

[4] = tested on: RXRa DBDmut IVT, anti-RXR (DBD mutation: RXRa K156A/R161A, NR concentration 90 nM)
Summary of the method: as §1

[5] = tested on: RXRa homodimer (NR concentration 180 nM)
Summary of the method: as §1

[6] = tested on: THRa:RXRa (NR concentration 90 nM, RXRa partner concentration 90 nM)
Summary of the method: as §1

[7] = tested on: THRa homodimer (NR concentration 90 nM)
Summary of the method: as §1

[8] = tested on: VDR homodimer (NR concentration 270 nM)
Summary of the method: as §1

## GATACAGGGTAAAGGCCAGAGTACGCGTATTGAT
[1]
  PBM binding z-score: 0.909
[2]
  PBM binding z-score: 0.831
[3]
  PBM binding z-score: 0.93
[4]
  PBM binding z-score: -0.389
[5]
  PBM binding z-score: 0.877
[6]
  PBM binding z-score: 0.316
[7]
  PBM binding z-score: -0.482
[8]
  PBM binding z-score: -0.0194

## TAGCCTAGGTCAGGCGGGCCAGTATAGTGTCGGC
[1]
  PBM binding z-score: 2.21
[2]
  PBM binding z-score: 2.75
[3]
  PBM binding z-score: 3.45
[4]
  PBM binding z-score: -1.1
[5]
  PBM binding z-score: 1.3
[6]
  PBM binding z-score: 1.86
[7]
  PBM binding z-score: -0.0587
[8]
  PBM binding z-score: -0.674

## ATCTCTAGGTAAAGATAGTACAGTGAATGCAAAT
[1]
  PBM binding z-score: 0.0852
[2]
  PBM binding z-score: 0.268
[3]
  PBM binding z-score: 0.707
[4]
  PBM binding z-score: -0.147
[5]
  PBM binding z-score: 0.301
[6]
  PBM binding z-score: 0.452
[7]
  PBM binding z-score: 0.0174
[8]
  PBM binding z-score: 0.54

## AGATGTAGGTTATCGGGTCATTCAGTTTGCGCAT
[1]
  PBM binding z-score: 3.17
[2]
  PBM binding z-score: 3.19
[3]
  PBM binding z-score: 2.6
[4]
  PBM binding z-score: 1.75
[5]
  PBM binding z-score: 3.47
[6]
  PBM binding z-score: 3.46
[7]
  PBM binding z-score: 2.87
[8]
  PBM binding z-score: 3.92

## CCGACTGGGGCATAAGGTTGCCATAAGCCAGCCC
[1]
  PBM binding z-score: 0.294
[2]
  PBM binding z-score: 0.249
[3]
  PBM binding z-score: 0.278
[4]
  PBM binding z-score: -0.617
[5]
  PBM binding z-score: -0.0266
[6]
  PBM binding z-score: 0.276
[7]
  PBM binding z-score: -0.00565
[8]
  PBM binding z-score: -0.0503

## CCTACTGGGCCATCAGGGCATTGATATCAACGTT
[1]
  PBM binding z-score: 0.404
[2]
  PBM binding z-score: 0.0558
[3]
  PBM binding z-score: 0.438
[4]
  PBM binding z-score: -0.959
[5]
  PBM binding z-score: -0.308
[6]
  PBM binding z-score: 0.292
[7]
  PBM binding z-score: -0.276
[8]
  PBM binding z-score: -0.114

## CCTGCTATGTCAATGGTCAGCTAAAGCAGCTCGC
[1]
  PBM binding z-score: 0.33
[2]
  PBM binding z-score: 0.00581
[3]
  PBM binding z-score: 0.0986
[4]
  PBM binding z-score: 0.386
[5]
  PBM binding z-score: -0.174
[6]
  PBM binding z-score: -0.688
[7]
  PBM binding z-score: -0.637
[8]
  PBM binding z-score: -0.777

## CGAACTAGGTTATCCAGGACAGTGAATACATTGA
[1]
  PBM binding z-score: 0.559
[2]
  PBM binding z-score: 0.544
[3]
  PBM binding z-score: 1.04
[4]
  PBM binding z-score: 0.958
[5]
  PBM binding z-score: 0.343
[6]
  PBM binding z-score: 2.45
[7]
  PBM binding z-score: 1.19
[8]
  PBM binding z-score: 0.455

## CGAAAGAGGGCATGAGTTGATAGCAAATGCCGAT
[1]
  PBM binding z-score: 1
[2]
  PBM binding z-score: 1.76
[3]
  PBM binding z-score: 1.96
[4]
  PBM binding z-score: 1.67
[5]
  PBM binding z-score: 1.27
[6]
  PBM binding z-score: 0.416
[7]
  PBM binding z-score: -0.334
[8]
  PBM binding z-score: 1.1

## TCATATAGGTAAAGGTGATAGTCGAACGATATGA
[1]
  PBM binding z-score: 0.45
[2]
  PBM binding z-score: 0.866
[3]
  PBM binding z-score: 0.944
[4]
  PBM binding z-score: 0.699
[5]
  PBM binding z-score: 1.19
[6]
  PBM binding z-score: 0.353
[7]
  PBM binding z-score: -0.589
[8]
  PBM binding z-score: -0.591

## CCAACTAGGTCATCCAGGACAGTGAATACATTGA
[1]
  PBM binding z-score: 3.44
[2]
  PBM binding z-score: 3.88
[3]
  PBM binding z-score: 4.83
[4]
  PBM binding z-score: 2.49
[5]
  PBM binding z-score: 2.77
[6]
  PBM binding z-score: 3.79
[7]
  PBM binding z-score: 2.61
[8]
  PBM binding z-score: 2.63

## CGAACTAGGTCATCCAGCACAGTGAATACATTGA
[1]
  PBM binding z-score: 2.79
[2]
  PBM binding z-score: 4
[3]
  PBM binding z-score: 4.55
[4]
  PBM binding z-score: 2.13
[5]
  PBM binding z-score: 2.92
[6]
  PBM binding z-score: 2.85
[7]
  PBM binding z-score: 1.13
[8]
  PBM binding z-score: 1.16

## GCTGCTAGGTCAGCTGATGGTCAGCTAAAGCTCG
[1]
  PBM binding z-score: 2.88
[2]
  PBM binding z-score: 3.97
[3]
  PBM binding z-score: 4.38
[4]
  PBM binding z-score: 0.423
[5]
  PBM binding z-score: 0.813
[6]
  PBM binding z-score: 1.83
[7]
  PBM binding z-score: -0.0581
[8]
  PBM binding z-score: -1.09

## TTACCAAGGTGAAGGTTGTTGATCCCTCTGTAGA
[1]
  PBM binding z-score: 1.02
[2]
  PBM binding z-score: 0.564
[3]
  PBM binding z-score: 0.48
[4]
  PBM binding z-score: -0.157
[5]
  PBM binding z-score: 0.836
[6]
  PBM binding z-score: 2.06
[7]
  PBM binding z-score: 0.718
[8]
  PBM binding z-score: -0.156

## AGTCAAAGTTCAGGACGAGCTAACGTAAAGCACG
[1]
  PBM binding z-score: 2.77
[2]
  PBM binding z-score: 4.22
[3]
  PBM binding z-score: 4.84
[4]
  PBM binding z-score: 2.68
[5]
  PBM binding z-score: 2.83
[6]
  PBM binding z-score: 1.95
[7]
  PBM binding z-score: 0.278
[8]
  PBM binding z-score: 1.5
